This is a sample that favours compounds with a hit; in the whole collection about 3% have one here.
Tau fluor counter: Counterscreen qHTS for Inhibitors of Tau Fibril Formation, Fluorescence Polarization; Potency, µM (series often up to 57.7 µM); AID 1463, 2008; tau K18 P301L Alexa594 fluorescence, heparin fibrillization; 280,000 tested, 0.93% active; also: nearly all actives have a fitted effect of over 55% in size
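Human K18 P301L tau (15 uM unlabeled plus 0.24 uM Alexa 594-labeled, final) in 100 mM sodium acetate pH 7 was mixed with compound and 20 uM heparin and incubated 6 hr at 37 C.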
Tau FP inhib: qHTS for Inhibitors of Tau Fibril Formation, Fluorescence Polarization | K18 P301L tau heparin fibrillization, Alexa594 FP, 6 h | Potency, µM (doses to about 57.7 µM), actives largely listed as inhibitors | 280,000 tested, 0.39% active | AID 1468, 2008; also: nearly all actives have a fitted effect of over 55% in size
Target sequence (P10636 561-689 P618L limits assumed): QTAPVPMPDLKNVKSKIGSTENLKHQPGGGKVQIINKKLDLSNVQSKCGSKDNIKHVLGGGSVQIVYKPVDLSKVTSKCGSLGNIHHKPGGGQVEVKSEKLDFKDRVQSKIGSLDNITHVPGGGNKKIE
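FP of Alexa 594-tau after heparin (20 uM) induction. Substrate: human K18 P301L, 15 uM unlabeled, 0.24 uM labeled. Buffer 100 mM sodium acetate pH 7. 6 hr, 37 C.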
FBPA coupling cs: qHTS Assay for Inhibitors of Fructose-1,6-bisphosphate Aldolase from Giardia Lamblia: Coupling assay counterscreen. activity change, negative = inhibition, % at 58.2 µM, hits read low. coupling enzyme system counterscreen, AmpLite Red fluorescence. AID 2472, 2010. 290,000 tested, 0.67% active; in the data active = activity change below about -30%
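Final compound at 57.5 uM, incubated 10 min at RT with coupling enzyme reagent (glyceraldehyde-3-phosphate), then 20 min with substrate and AmpLite Red detection. Fluorescence read at 525/598 nm; tests interference with the coupling assay, not aldolase inhibition.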
KDM4E inh: qHTS Assay for Inhibitors of Human Jumonji Domain Containing 2E (JMJD2E); 230,000 tested, 1.6% active; Potency, µM (series often up to 57.1 µM), actives largely listed as inhibitors; Lysine-specific demethylase 4E (Homo sapiens), B2RXH2; AID 2147, 2009; JMJD2E catalytic domain, FDH-coupled NADH fluorescence (FDH is formaldehyde dehydrogenase); also: nearly all actives have a fitted effect of over 50% in size
Target sequence (B2RXH2 1-337 limits assumed): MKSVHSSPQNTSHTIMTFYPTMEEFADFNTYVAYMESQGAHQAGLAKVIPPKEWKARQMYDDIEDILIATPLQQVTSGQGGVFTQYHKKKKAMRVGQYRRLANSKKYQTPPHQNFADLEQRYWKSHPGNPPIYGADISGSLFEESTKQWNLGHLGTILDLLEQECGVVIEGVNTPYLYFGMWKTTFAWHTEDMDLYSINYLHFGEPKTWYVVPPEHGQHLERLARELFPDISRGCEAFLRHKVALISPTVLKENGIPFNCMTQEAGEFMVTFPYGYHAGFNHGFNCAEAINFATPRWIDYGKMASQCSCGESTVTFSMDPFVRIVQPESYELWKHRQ
Tau ThT inhib: qHTS for Inhibitors of Tau Fibril Formation, Thioflavin T Binding. Microtubule-associated protein tau (Homo sapiens), P10636. recombinant tau K18 P301L (four-repeat tau fragment), heparin-induced fibrillization, ThT fluorescence. Potency, µM (highest dose often 57.4 µM), usual class: inhibitors. 270,000 tested, 2.1% active; also: nearly all actives have a fitted effect of over 55% in size
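Tau K18 P301L fragment (15 uM unlabeled plus 0.24 uM Alexa 594-labeled) in 100 mM sodium acetate pH 7 with compound, fibrillization induced by 20 uM heparin for 6 hr at 37 C. Thioflavin T (30 uM) added, fluorescence read after 1 hr (ex 450, em 510 nm).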
Hits are given with their value; i = inactive; ? = inconclusive; nt = no result shown; [ ] = another dose, or the depositor's remark. Unless noted, calls follow the shape of the dose curve; as a rule, active = well fitted curve in the direction sought with a large enough effect; inconclusive = small, poorly fitted or top-dose-only effect, or another doubt; inactive = no such curve, though single readings can be large; an effect the other way counts as inactive or inconclusive.

SMILES	Tau fluor counter	Tau FP inhib	FBPA coupling cs	KDM4E inh	Tau ThT inhib
CN(C)C(/C=C/Nc1cccc([N+](=O)[O-])c1)=C(C#N)C#N	i	i	i	i	?
CCCCc1nc2c(c3c1C[C@H](C)OC3)CN(S(=O)(=O)c1ccc(Cl)c3nonc13)CC2	i[11.6 µM]	i[11.6 µM]	i	i[11.4 µM]	i[11.5 µM]
COC(=O)c1[nH]c2cc(C)ccc2c1NC(=O)CN1CCCc2ccccc21	?	?	nt	i	?
O=C(OCn1ncc(Br)c(Br)c1=O)c1c(F)cccc1F	i	?	i	i	7.1µM
O=C(CSc1cccc[n+]1[O-])c1cc2ccccc2o1	i	i	i	31.6µM	i
CC(C)c1ccc(NC(=O)c2cc3c(=O)oc4ccccc4c3s2)cc1	i	i	nt	nt	?
Cc1nc(NC(=O)CC(C)C)sc1-c1csc(Nc2ccc(Cl)cc2)n1	11.2µM[quencher]	i	i	i	?
O=C(N/N=C/c1cccc(Oc2ccccc2)c1)c1ccccc1Br	?	i	-32.0	i	i
COc1cc(Cl)c(C)cc1Nc1c2c(nc3ccccc13)CCC2	?	i	nt	nt	?
O=C(Nc1cccc(F)c1)c1cccnc1NCCc1ccccc1	?	17.8µM	i	?	i
CN1CC(=O)N(CC(=O)Nc2ccc(N(C)C)cc2)c2ccccc2C1=O	i	?	-41.7	?	?
N#CC1=C(N)NC(SCC(=O)c2ccc(Br)cc2)=C(C#N)C12CCCCC2	12.6µM[quencher]	?	i	i	?
CCCNC(=O)OC[C@@H]1O[C@H](CCO/N=C(\C)CCN2CCCc3nc(C)c(C)cc32)C=C[C@@H]1Oc1ccc(OC)cc1	i[11.6 µM]	i[11.6 µM]	i	nt	i[11.5 µM]
O=C1Nc2ccc(S(=O)(=O)NCCC3=CCCCC3)c3cccc1c23	i	i	-34	?	i
CCOC(=O)c1sc(NC(=O)c2c(-c3ccccc3)c(-c3ccccc3)nn(C)c2=O)nc1C	i	i	nt	nt	i
Cn1cccc1/C=C1\SC(=Nc2ccccc2)NC1=O	?	i	i	i	13µM
O=C(O)CC/C(=N/Nc1ccc([N+](=O)[O-])cc1)C(=O)O	i	i	i	i	?
CC1=CC(C)(C)Nc2cc(C)c(C)cc21	i	i	i	11µM	?
O=C(NO)c1ccccc1O	i	i	i	10µM	i
CCN1/C(=C/c2ccc3ccccc3[n+]2CC)C=Cc2ccccc21	i	i	i	i	3.2µM
Cc1nn2c(=O)cc(COC(=O)c3ccc(NC(=O)c4cccs4)cc3)nc2s1	i	i	nt	nt	i
CNc1ccc(Br)cc(C(=O)/C=C/c2ccc(Cl)cc2Cl)c1=O	?	?	i	?	10µM
COC(=O)CC1=C(C(=O)OC)C(c2cccs2)C(C#N)=C(N)O1 (configuration not stated)	i	i	i	22µM	?
COc1cccc(/C=N/NC(=O)c2ccc(=O)[nH]n2)c1O	i	i	i	13µM	?
COc1cc2c(cc1NC(=S)NC(=O)c1c(OC)cccc1OC)oc1ccccc12	i	28µM	i	i	i
SMILES	Tau fluor counter	Tau FP inhib	FBPA coupling cs	KDM4E inh	Tau ThT inhib
Cc1ccc(-n2ncc(C(=O)NCCCN3CCN(C)CC3)c2C2CCN(C(=O)OC(C)(C)C)CC2)cc1	i	i	nt	nt	i
O.O.[Mn].[Mn].[Mn].[OH-].[OH-]	nt	nt	i	nt	nt
COc1cc(/C=N/N=C(/N)c2nonc2N)cc(Br)c1OCc1cccc(C)c1	?	28µM	i	i	?
Cc1ccccc1N1C(S)=C(C#N)C(=O)NC1c1ccco1 (configuration not stated)	i	?	i	i	25.1µM
CCCCN(C)CC(O)Cn1cc(/C=C/C(=O)c2ccc(OCC)cc2)c2ccccc21 (configuration not stated)	?	i	i	nt	11µM
Cc1nc(-c2ccc(O)c(O)c2)cs1	i	i	i	15.8µM	?
CCCCN(CCCC)C1=C(C(=O)c2ccccc2)N(C)S(=O)(=O)c2ccccc21	i	i	nt	nt	i
Cc1nc(Cl)cc(N/N=C/c2ccc(O)cc2)n1	nt	nt	i	nt	nt
CCOc1ccc(NC2C=CS(=O)(=O)C2)cc1 (configuration not stated)	i	i	i	i	35µM
CN(C1=C(NC(=O)c2ccccc2)C(=O)c2ccccc2C1=O)C1CCS(=O)(=O)C1 (configuration not stated)	i	?	-62	?	14µM
COC(=O)C1=CN(Cc2ccc(OC)cc2)C=C(C(=O)OC)C1c1cccs1	i	i	i	?	?
COc1ccc(-c2cc(-c3ccccc3O)[nH]n2)cc1OC	?	?	i	i	?
Cc1ccc(CNC(=O)CSc2nc3ccsc3c(=O)n2-c2ccc(Br)cc2)cc1	i	i	nt	nt	i
Nc1ccccc1SCC(=O)Nc1nccs1	i	i	i	i	i
CCN1CCN(c2cc(C)c3cc(NC(=O)c4cncc(Br)c4)ccc3n2)CC1	?	?	i	i	?
Cc1ccc(NC(=O)CSc2nnc(-c3ccco3)c(-c3ccco3)n2)cc1	?	?	i	?	7.9µM
O=C(CSc1c2c(nc3ccc(Cl)cc13)CCCC2)N1CCN(c2ccc(Cl)cc2)CC1	i	i	nt	nt	?
Cc1ccc(-c2cc(-c3cccc(F)c3)n[nH]2)c(O)c1	?	?	i	i	?
COc1ccc(-c2nn3c(-c4ccccc4C)nnc3c3ccccc23)cc1	i	i	nt	nt	?
COC(=O)C1=CC(C(=O)c2cccs2)=NN(c2ccc(OC)cc2)C1C(=O)OC (configuration not stated)	?	i	i	i	14.1µM
OC[C@H]1OC(O)[C@@H](O)[C@@H](O)[C@H]1O (some centres not stated)	nt	nt	i	nt	nt
Cc1[nH]c2ccccc2c1/C=N/Nc1ccc(F)cc1F	?	i	i	?	13µM
Brc1ccc(C=Nc2ccc(Nc3ccccc3)cc2)s1	11.2µM[quencher]	?	i	i	10µM
CN(C)c1ccc(NC(=O)CN2CCN(CC(=O)Nc3ccc(Br)cc3)CC2)cc1	i	?	nt	nt	i
Cc1[nH]c2ccccc2c1/C=C/c1nc2ccccc2c(=O)n1CCO	10µM[quencher]	i	i	?	?

High-throughput results (PubChem BioAssay)
